Laboratory results as given in ChEMBL document CHEMBL4513216, “Probing the Open Global Health Chemical Diversity Library for Multistage-Active Starting Points for Next-Generation Antimalarials” (ACS Infect Dis, 2020).
Hit rate of the full screen: of about 69,000 compounds, about 8,600 (12%) showed an effect of 50% or more. This is one part of a sample in which strong results are shown more often than they occur.

tested on: Plasmodium berghei; experiment: Screen against P. berghei liver stage (PbLuc), transformed with Luciferase, at 10uM; type: functional, HepG2; conditions: tested at 10 uM

| Structure (SMILES) | INHIBITION |
| --- | --- |
| Cc1nc(C2CCNC2)nc2c1CCC(=O)N2CC(C)C (stereo unspecified) | 25.65% |
| NC(=O)c1cccc(CCNC(=O)N2Cc3ccccc3C2)c1 | 26.5% |
| CCC(C)N1CCC2(CC1)CN(c1cncnc1)C(=O)CO2 (stereo unspecified) | 3.25% |
| O=C(c1cnccn1)N1CCCC(Cc2cccc3ncccc23)C1 (stereo unspecified) | 70.8% |
| O=C(NC1CC1)[C@@H]1CCO[C@@H]2CCN(Cc3ccco3)C[C@H]21 | 18.3% |
| Cc1cccc(CN2CCc3nnc(CN4CCCCC4)n3CC2)n1 | -89.8% |
| CCc1nc(CN(C)C(=O)CSC)no1 | -4.96% |
| Cc1nnc(C(C)NCC2(c3ccc(Cl)cc3)CCCC2)o1 (stereo unspecified) | 18.2% |
| CCOC(CC)C(=O)NCCC(=O)N1CCN(c2ncccn2)CC1 (stereo unspecified) | -18.2% |
| O=C(CSCC1CC1)N1CCCN(c2ccc(F)cc2)CC1 | 59.4% |
| Cc1ccc(CNCC2CCCn3ccnc32)s1 (stereo unspecified) | 43.7% |
| c1ccc(CN2CCc3nnc(CN4CCCCC4)n3CC2)nc1 | -2.84% |
| COc1ccc(CCC(=O)Nc2ccc3ncn(C)c(=O)c3c2)cc1 | 22.3% |
| CN1C[C@H](O)[C@]2(CCN(Cc3ccc(OC(F)(F)F)cc3)C2)S1(=O)=O | 26% |
| O=C(CN1CCCC1c1nc(-c2ccccc2)no1)N1CCOCC1 (stereo unspecified) | -21.8% |
| COc1ccc(C(C(=O)O)N(C)Cc2ccon2)cc1Cl (stereo unspecified) | -23.5% |
| Cc1sc(CN)nc1-c1ccc(Cl)cc1 | 5.11% |
| CC(NC(=O)COCC(F)(F)F)c1nnc2n1CCCCC2 (stereo unspecified) | -27.8% |
| CC1CCN(CCCNC(=O)NC(C)c2nncn2C)CC1 (stereo unspecified) | 52.3% |
| CC(C)N1CCc2c(CNC(=O)c3nccn3C)cncc2C1 | 24% |
| Cc1noc2ncnc(N(C)Cc3ccco3)c12 | 10.1% |
| CCC1(CC)C(=O)NC(=O)N=C1Nc1ccc(C)cc1 | 27.5% |
| COCCNC(=O)C1CN(Cc2cccnc2)Cc2ccnn2C1 (stereo unspecified) | 35.7% |
| CN(C)C(c1ccccn1)C1CCC(CNC(=O)C2CCCC2)CC1 (stereo unspecified) | 14.6% |
| O=S(=O)(Cc1cccc(Cl)c1)CC(O)Cn1cccn1 (stereo unspecified) | 57.5% |
| Cn1cc(CCC(=O)NC(c2ccc(F)cc2)C(F)(F)F)cn1 (stereo unspecified) | -4.52% |

| Structure (SMILES) | INHIBITION |
| --- | --- |
| Cc1ccc(CN2C(=O)OCC2CO)c2ccccc12 (stereo unspecified) | 40.3% |
| CCCN(Cc1ccccc1O)C(=O)Nc1cnn(CCOC)c1 | 59.7% |
| CC(C)OC(=O)NCc1ccc(NCc2cnn(C(C)(C)C)c2)cc1 | 18.9% |
| COc1c(C2CCCN2CC(=O)N(C)Cc2ccco2)c(C)nn1C (stereo unspecified) | 89.4% |
| CNC(=O)c1cc2c(nc1NCC1CC1)CCN(c1ncccn1)CC2 | -17.1% |
| COCc1ncn2c1CN(S(=O)(=O)c1cccc(OC)c1)CC2 | 62.4% |
| CN(Cc1nc(C2CC2)no1)C(=O)C1COc2ccccc2C1 (stereo unspecified) | -9.08% |
| N[C@@H]1c2ccccc2C2(CCN(c3cccc(C(F)(F)F)n3)CC2)[C@H]1O | 88% |
| CC1CCN(S(=O)(=O)N2Cc3ccccc3C[C@H]2C(N)=O)CC1 | 43.2% |
| CC(C)N1CCC(CC(=O)N(C)CC(=O)c2ccc(O)cc2)CC1 | 1.98% |
| Cc1ncsc1CN1CCOC(C)(C(=O)N(C)C)C1 (stereo unspecified) | 21.1% |
| Cc1nn(C)c(C)c1C1COCCN1c1ncnc2sccc12 (stereo unspecified) | -7.11% |
| Cc1cc(NC(=O)NCCC(=O)N2CCCc3ccccc32)no1 | 16.1% |
| CC(C)(O)CN1CCN(C(=O)c2cccn2Cc2ccncc2)CC1 | 19.2% |
| CSc1ccc(C(CN)N2CCc3sccc3C2)cc1 (stereo unspecified) | 66.3% |
| CC(C)NC(=O)C1Cc2nc(-c3ccsc3)sc2N1CC1CC1 (stereo unspecified) | 23.3% |
| CCN1C(=O)C(C#N)=C(C)/C(=C/C2=Cc3ccccc3OC2)C1=O | 51.7% |
| CC(=O)Nc1nc(C2CN(C(=O)C3CCC3)C2)cs1 | 37.6% |
| Cc1cnc(NC(=O)C(C)n2ccc(C(F)(F)F)n2)s1 (stereo unspecified) | 49.1% |
| COc1ccc(C2CCCN2C(=O)NCCn2ccnc2)cc1OC (stereo unspecified) | -20.965% |
| Cn1cccc1CN1CCC2(CCCN(C(=O)c3cccnc3)C2)CC1 | -43.1% |
| CC(NC(=O)c1ccc(CS(C)(=O)=O)o1)c1ccc(F)c(F)c1 (stereo unspecified) | 12.3% |
| CCC(CO)N(Cc1ccsc1)CC1CC1 (stereo unspecified) | 50.7% |
| Cc1ccsc1C(O)CNS(=O)(=O)Cc1ccc(F)cc1 (stereo unspecified) | 9.96% |
| Cc1nnc(NCC2(c3ccccc3)CCOCC2)c(C#N)c1C | 6.67% |
| CN1CC[C@]2(CN(CC3CCOCC3)C[C@H]2c2ccccc2)C1=O | 43.4% |

| Structure (SMILES) | INHIBITION |
| --- | --- |
| CC1=N[C@@]2(CC[C@@H]3CN(S(=O)(=O)CC(C)C)C[C@@H]32)C(=O)N1CC(C)C | 40.4% |
| NS(=O)(=O)CCN1CCOC(c2ccc(Cl)cc2)C1 (stereo unspecified) | -51.9% |
| Cc1ccc(F)cc1-n1c(CN(C)S(C)(=O)=O)n[nH]c1=O | 49.4% |
| CC(C)N1CCOC(CC(=O)N2CC(c3ccncc3)C2)C1 (stereo unspecified) | 31.2% |
| CC(C)N1CCCC2(CCN(C(=O)COCC(F)(F)C(F)F)C2)C1=O (stereo unspecified) | 50.2% |
| CN(C)c1nc(N2CCCC2)nc2c1CCN(Cc1nccn1C)CC2 | 50.3% |
| COc1cccc(CCNS(=O)(=O)c2ccc(NC(C)=O)cc2)c1 | 22.9% |
| O=C(c1ccncc1)N1CCC(c2nc(O)cc(-c3ccncc3)n2)C1 (stereo unspecified) | 48.3% |
| O=C1CO[C@@H]2CN(CC3CCOCC3)C[C@H]2N1CC1CC1 | 37.5% |
| c1ccc2oc(N3CCCCC3Cn3cncn3)nc2c1 (stereo unspecified) | 55.5% |
| CCN(CC)c1nc(Nc2cccc(C(C)O)c2)nc2ccccc12 (stereo unspecified) | 87.2% |
| Cc1nnc(CN(C)C2CCN(Cc3nnc(C4CCC4)o3)C2)n1C (stereo unspecified) | 40.9% |
| COC(=O)CCN(CC1CCOC1)C1CC1 (stereo unspecified) | 43.9% |
| COc1ccccc1CN(CC1CCCO1)C(=O)c1scnc1C (stereo unspecified) | -9.08% |
| CCCc1nc(C(C)(C)NC(=O)C2CC(=O)N(C3CCCC3)C2)no1 (stereo unspecified) | -15.5% |
| CCN(CC)C1CCN(C(=O)c2cc3cc(C)cc(C)c3nc2C)CC1 | 1.05% |
| COc1cccc(CCC(=O)N2CCCC(c3nncn3C)C2)c1 (stereo unspecified) | 4.71% |
| O=C(C1CC1)N1C[C@H]2CNC[C@@]2(C(=O)NCCCc2ccccc2)C1 | 32.5% |
| CC(=O)N[C@@H]1CN(C(=O)c2cc3ccccc3[nH]2)C[C@H]1c1ccc(C)o1 | 61.2% |
| CN1CCN(c2ccc(NC(=O)c3cccs3)c(C(F)(F)F)c2)CC1 | -29% |
| O=S(=O)(CC1CCCCO1)Nc1cnn(CC(F)F)c1 (stereo unspecified) | 9.76% |
| C[C@H](NC(=O)c1cccc(CCC(C)(C)O)c1)C(N)=O | 10.3% |
| COCc1cc(NCC(F)(F)F)n2nccc2n1 | 7.24% |
| Cc1nn(C)cc1C(=O)NCc1csc(C2CC2)n1 | 18.3% |
